# Laboratory results taken from paper PMC7862700, “An all-to-all approach to the identification of sequence-specific readers for epigenetic DNA modifications on cytosine”.
# Tests used:
# Assay in all cases: DAPPL (digital affinity profiling via proximity ligation, sequencing); 10 mM Tris-HCl pH 7.5, 50 mM NaCl, 1 mM DTT, 4% glycerol, room temperature, 30 min; GST-TFs on glutathione beads, 16-mer random dsDNA library, 0.1% formaldehyde crosslink after washing; high values mean tight binding
# FLI1 = target: T1, FLI1 (Homo sapiens, UniProt Q01543 1-452); details: protein: recombinant; tags: N-terminal GST; dsDNA, one strand shown
# T1 sequence: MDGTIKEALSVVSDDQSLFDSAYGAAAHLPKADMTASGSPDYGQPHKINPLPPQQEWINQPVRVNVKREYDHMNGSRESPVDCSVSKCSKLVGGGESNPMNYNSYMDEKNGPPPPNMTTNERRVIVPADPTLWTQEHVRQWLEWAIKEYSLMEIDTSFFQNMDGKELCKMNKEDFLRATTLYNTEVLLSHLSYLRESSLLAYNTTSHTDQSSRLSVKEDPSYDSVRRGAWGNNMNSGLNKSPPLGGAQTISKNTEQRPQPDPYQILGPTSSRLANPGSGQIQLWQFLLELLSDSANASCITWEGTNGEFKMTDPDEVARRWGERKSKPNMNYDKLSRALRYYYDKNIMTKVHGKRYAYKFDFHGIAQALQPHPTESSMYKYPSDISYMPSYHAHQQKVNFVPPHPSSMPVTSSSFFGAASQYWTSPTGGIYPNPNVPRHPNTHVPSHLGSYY
# Summary of the method: (§1)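 Each value of binding signal is a hexamer's read frequency for a factor divided by the same hexamer's frequency in the tag-only sample. Barcoded, bead-captured GST fusions of human transcription factors made in yeast were pooled with that sample and incubated with 200 nmole of a random double-stranded 16-mer DNA library in Tris/NaCl/DTT/glycerol buffer at room temperature for 30 min. Washing, 0.1% formaldehyde crosslinking, proximity ligation, PCR and Illumina NextSeq500 sequencing followed.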
# ELK1 = target: T2, ELK1 (Homo sapiens, UniProt P19419 1-428); details: protein: recombinant; tags: N-terminal GST; dsDNA, one strand shown
# T2 sequence: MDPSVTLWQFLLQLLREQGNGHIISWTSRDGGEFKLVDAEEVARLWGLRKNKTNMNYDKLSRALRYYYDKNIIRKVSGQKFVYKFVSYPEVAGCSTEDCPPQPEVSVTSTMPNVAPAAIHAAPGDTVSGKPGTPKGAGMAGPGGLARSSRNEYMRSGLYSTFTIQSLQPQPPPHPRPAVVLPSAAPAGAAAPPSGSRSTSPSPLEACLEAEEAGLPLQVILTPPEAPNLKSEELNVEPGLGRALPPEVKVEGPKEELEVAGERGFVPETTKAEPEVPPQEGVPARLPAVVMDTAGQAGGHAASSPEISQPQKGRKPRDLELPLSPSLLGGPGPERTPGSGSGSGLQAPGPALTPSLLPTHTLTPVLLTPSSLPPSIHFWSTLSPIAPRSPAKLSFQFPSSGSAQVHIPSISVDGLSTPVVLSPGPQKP
# Summary of the method: as §1
# GABPA = target: T3, GABPA (Homo sapiens, UniProt Q06546 1-454); details: protein: recombinant; tags: N-terminal GST; dsDNA, one strand shown
# T3 sequence: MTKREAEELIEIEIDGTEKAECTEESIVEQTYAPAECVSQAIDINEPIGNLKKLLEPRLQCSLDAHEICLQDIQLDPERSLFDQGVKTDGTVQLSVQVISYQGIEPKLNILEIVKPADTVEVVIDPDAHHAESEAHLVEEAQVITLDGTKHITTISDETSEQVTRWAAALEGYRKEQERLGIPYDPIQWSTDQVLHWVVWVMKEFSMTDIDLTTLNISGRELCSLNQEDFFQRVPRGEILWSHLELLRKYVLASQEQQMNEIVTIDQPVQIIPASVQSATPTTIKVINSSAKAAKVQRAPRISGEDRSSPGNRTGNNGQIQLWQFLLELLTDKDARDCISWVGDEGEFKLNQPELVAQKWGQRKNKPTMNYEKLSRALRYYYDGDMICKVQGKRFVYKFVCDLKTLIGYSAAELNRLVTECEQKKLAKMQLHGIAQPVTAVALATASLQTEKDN
# Summary of the method: as §1
# ERG = target: T4, ERG (Homo sapiens, UniProt P11308 1-479); details: protein: recombinant; tags: N-terminal GST; dsDNA, one strand shown
# T4 sequence: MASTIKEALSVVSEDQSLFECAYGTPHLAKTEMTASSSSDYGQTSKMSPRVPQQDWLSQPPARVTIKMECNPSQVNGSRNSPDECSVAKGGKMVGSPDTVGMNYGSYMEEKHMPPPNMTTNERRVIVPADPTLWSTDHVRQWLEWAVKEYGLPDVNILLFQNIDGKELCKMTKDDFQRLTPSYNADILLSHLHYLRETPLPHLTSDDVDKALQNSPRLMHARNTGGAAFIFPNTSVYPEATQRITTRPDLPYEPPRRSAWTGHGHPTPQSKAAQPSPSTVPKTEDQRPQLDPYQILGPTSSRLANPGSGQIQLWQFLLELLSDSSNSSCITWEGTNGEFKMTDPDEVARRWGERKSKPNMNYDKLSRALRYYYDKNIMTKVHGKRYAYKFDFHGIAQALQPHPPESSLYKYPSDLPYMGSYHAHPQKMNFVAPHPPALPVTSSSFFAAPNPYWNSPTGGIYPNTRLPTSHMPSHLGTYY
# Summary of the method: as §1
# ELF1 = ELF1 (Homo sapiens, UniProt P32519 1-619); details: protein: recombinant; tags: N-terminal GST; dsDNA, one strand shown
# Summary of the method: as §1
# EHF = target: T5, EHF (Homo sapiens, UniProt Q9NZC4 1-300); details: protein: recombinant; tags: N-terminal GST; dsDNA, one strand shown
# T5 sequence: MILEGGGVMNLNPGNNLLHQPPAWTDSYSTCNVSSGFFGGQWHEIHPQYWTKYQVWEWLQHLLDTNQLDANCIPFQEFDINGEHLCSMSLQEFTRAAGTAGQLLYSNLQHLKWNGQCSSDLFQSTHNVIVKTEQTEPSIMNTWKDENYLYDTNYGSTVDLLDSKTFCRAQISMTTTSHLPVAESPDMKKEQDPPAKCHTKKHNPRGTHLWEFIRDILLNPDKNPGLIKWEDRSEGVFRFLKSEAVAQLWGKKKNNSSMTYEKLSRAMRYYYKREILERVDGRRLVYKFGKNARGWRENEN
# Summary of the method: as §1
# SPI1 = SPI1 (Homo sapiens, UniProt P17947 1-270); details: protein: recombinant; tags: N-terminal GST; dsDNA, one strand shown
# Summary of the method: as §1
# SPIB = SPIB (Homo sapiens, UniProt Q01892 1-262); details: protein: recombinant; tags: N-terminal GST; dsDNA, one strand shown
# Summary of the method: as §1
# ELK3 = target: T6, ELK3 (Homo sapiens, UniProt P41970 1-407); details: protein: recombinant; tags: N-terminal GST; dsDNA, one strand shown
# T6 sequence: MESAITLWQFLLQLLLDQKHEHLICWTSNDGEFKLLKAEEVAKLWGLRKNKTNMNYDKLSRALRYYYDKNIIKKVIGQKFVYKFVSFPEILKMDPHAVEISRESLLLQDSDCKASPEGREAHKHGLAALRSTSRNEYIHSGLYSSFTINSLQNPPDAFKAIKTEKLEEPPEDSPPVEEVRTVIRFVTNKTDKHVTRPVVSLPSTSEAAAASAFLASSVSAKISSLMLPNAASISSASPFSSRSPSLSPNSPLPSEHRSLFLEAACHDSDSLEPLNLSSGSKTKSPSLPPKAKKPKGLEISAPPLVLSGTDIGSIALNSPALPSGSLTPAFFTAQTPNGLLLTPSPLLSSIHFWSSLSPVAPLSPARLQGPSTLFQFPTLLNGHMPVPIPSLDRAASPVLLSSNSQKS
# Summary of the method: as §1
# FEV = target: T7, FEV (Homo sapiens, UniProt Q99581 1-238); details: protein: recombinant; tags: N-terminal GST; dsDNA, one strand shown
# T7 sequence: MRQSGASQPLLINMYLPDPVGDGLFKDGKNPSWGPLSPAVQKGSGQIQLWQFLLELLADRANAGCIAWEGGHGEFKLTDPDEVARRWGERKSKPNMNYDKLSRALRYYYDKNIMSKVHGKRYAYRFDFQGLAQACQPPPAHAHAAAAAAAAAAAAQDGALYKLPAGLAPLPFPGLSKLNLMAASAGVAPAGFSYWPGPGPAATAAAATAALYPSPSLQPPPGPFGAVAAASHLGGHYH
# Summary of the method: as §1
# ETV5 = ETV5 (Homo sapiens, UniProt P41161 1-510); details: protein: recombinant; tags: N-terminal GST; dsDNA, one strand shown
# Summary of the method: as §1
# HSF1 = HSF1 (Homo sapiens, UniProt Q00613 1-529); details: protein: recombinant; tags: N-terminal GST; chain copies: 3; dsDNA, one strand shown
# Summary of the method: as §1
# SPIC = target: T8, SPIC (Homo sapiens, UniProt Q8N5J4 1-248); details: protein: recombinant; tags: N-terminal GST; dsDNA, one strand shown
# T8 sequence: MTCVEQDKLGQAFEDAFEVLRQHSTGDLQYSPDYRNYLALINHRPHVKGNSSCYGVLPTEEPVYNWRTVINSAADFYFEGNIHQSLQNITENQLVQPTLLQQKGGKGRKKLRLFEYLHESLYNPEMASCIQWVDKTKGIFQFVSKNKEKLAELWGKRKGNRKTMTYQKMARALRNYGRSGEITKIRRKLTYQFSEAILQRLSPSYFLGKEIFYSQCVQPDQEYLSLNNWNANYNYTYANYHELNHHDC
# Summary of the method: as §1
# ELF4 = ELF4 (Homo sapiens, UniProt Q99607 1-663); details: protein: recombinant; tags: N-terminal GST; dsDNA, one strand shown
# Summary of the method: as §1
# ELK4 = target: T9, ELK4 (Homo sapiens, UniProt P28324-2 1-405); details: protein: recombinant; tags: N-terminal GST; dsDNA, one strand shown
# T9 sequence: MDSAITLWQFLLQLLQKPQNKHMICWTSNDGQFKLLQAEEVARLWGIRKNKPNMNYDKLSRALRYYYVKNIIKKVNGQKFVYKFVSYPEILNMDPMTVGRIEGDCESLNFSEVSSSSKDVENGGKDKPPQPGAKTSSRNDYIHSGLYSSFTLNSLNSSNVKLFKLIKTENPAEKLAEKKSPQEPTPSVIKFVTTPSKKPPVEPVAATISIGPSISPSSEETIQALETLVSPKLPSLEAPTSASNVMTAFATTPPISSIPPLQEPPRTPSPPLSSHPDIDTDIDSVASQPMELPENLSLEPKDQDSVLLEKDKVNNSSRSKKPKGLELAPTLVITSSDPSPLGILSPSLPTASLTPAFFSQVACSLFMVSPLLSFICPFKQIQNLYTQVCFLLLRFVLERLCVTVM
# Summary of the method: as §1
# ETV2 = target: T10, ETV2 (Homo sapiens, UniProt O00321 1-342); details: protein: recombinant; tags: N-terminal GST; dsDNA, one strand shown
# T10 sequence: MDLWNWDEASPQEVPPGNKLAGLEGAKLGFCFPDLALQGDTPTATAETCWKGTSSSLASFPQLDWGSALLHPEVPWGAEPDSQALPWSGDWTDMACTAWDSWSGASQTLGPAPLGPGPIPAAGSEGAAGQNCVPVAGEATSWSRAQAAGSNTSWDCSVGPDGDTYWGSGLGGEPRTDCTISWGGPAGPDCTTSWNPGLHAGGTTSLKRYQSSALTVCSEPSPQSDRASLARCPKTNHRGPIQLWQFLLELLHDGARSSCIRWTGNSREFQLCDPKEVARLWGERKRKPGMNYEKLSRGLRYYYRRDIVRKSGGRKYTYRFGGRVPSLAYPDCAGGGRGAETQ
# Summary of the method: as §1
# ELF3 = target: T11, ELF3 (Homo sapiens, UniProt P78545 1-371); details: protein: recombinant; tags: N-terminal GST; dsDNA, one strand shown
# T11 sequence: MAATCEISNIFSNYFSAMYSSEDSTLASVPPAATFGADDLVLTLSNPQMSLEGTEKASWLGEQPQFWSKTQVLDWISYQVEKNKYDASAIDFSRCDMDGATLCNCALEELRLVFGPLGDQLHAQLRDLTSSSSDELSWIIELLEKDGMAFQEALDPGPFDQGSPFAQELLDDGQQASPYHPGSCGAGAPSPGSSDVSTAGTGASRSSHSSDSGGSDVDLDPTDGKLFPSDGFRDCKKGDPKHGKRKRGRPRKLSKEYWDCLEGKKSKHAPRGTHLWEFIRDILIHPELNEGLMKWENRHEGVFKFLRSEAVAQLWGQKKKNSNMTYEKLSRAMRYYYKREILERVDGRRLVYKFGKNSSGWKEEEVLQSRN
# Summary of the method: as §1
# CRX = CRX (Homo sapiens, UniProt O43186 1-299); details: protein: recombinant; tags: N-terminal GST; dsDNA, one strand shown
# Summary of the method: as §1
# ETV1 = ETV1 (Homo sapiens, UniProt P50549 1-477); details: protein: recombinant; tags: N-terminal GST; dsDNA, one strand shown
# Summary of the method: as §1
# Chain of HSF1 (Q00613 whole entry): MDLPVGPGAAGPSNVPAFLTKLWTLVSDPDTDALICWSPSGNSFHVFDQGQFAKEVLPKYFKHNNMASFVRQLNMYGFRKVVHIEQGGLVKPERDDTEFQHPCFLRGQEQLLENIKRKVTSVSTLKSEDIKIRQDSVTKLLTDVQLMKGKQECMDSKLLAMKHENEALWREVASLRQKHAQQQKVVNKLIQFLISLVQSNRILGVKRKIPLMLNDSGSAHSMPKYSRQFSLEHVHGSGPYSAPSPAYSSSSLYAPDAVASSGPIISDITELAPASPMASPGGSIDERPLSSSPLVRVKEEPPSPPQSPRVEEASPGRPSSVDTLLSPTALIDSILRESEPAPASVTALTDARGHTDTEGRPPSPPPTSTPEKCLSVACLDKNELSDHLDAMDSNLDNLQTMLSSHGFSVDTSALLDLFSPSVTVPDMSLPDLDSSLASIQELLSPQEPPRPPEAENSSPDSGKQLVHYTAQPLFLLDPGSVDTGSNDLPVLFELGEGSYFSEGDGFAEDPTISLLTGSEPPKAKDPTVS
# Chain of ELF4 (Q99607 whole entry): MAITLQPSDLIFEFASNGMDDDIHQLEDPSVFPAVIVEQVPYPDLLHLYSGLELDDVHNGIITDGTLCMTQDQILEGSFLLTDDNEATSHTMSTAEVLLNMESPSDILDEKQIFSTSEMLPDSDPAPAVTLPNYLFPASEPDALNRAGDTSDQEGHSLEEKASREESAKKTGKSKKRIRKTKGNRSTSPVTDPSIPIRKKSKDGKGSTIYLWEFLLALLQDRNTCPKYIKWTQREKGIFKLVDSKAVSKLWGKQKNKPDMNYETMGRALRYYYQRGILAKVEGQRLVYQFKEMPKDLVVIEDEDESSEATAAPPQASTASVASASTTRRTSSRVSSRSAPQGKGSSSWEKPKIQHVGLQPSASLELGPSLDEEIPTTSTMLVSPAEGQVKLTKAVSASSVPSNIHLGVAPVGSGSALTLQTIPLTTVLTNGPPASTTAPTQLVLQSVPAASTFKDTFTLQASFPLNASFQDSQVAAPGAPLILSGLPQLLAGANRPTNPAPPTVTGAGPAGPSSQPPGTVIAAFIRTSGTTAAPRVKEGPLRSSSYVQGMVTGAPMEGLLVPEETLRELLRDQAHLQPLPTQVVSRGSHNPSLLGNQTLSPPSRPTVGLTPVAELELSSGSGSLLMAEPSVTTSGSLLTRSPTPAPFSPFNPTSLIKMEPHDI
# Chain of ELF1 (P32519 whole entry): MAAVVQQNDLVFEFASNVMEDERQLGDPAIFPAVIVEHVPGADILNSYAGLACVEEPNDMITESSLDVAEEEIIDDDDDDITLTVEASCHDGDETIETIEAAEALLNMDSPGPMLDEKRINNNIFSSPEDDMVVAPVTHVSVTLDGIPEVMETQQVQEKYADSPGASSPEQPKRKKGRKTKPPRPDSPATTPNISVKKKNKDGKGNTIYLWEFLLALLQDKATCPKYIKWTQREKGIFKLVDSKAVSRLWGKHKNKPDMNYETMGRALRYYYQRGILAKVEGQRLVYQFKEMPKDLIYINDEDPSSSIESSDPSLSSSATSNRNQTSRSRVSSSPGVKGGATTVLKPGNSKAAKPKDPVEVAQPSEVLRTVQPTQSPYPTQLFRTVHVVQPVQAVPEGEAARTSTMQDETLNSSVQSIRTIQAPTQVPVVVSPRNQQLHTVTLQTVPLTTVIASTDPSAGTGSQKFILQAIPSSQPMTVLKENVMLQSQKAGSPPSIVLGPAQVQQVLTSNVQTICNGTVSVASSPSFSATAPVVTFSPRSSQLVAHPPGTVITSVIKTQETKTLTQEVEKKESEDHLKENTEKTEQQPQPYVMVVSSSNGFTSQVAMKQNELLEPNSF
# Chain of ETV1 (P50549 whole entry): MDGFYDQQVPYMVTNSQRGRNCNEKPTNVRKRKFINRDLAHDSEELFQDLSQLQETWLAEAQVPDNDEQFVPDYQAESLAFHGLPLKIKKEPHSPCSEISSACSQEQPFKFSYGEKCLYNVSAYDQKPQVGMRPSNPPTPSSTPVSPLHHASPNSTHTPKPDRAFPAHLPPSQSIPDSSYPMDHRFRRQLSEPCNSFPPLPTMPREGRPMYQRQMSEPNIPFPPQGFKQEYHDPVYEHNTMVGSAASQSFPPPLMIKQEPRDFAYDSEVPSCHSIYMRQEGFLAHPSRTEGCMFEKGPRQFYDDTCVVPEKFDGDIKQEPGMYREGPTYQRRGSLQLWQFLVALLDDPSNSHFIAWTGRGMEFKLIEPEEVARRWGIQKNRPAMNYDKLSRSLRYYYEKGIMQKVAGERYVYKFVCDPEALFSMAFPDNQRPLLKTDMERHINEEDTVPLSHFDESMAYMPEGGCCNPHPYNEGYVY
# Chain of SPIB (Q01892 whole entry): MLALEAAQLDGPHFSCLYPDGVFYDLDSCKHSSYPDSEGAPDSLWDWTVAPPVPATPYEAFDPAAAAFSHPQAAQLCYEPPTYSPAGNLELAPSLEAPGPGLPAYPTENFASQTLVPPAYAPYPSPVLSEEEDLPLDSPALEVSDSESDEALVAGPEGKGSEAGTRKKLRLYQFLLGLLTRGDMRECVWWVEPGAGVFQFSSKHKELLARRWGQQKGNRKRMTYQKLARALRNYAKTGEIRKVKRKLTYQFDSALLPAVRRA
# Chain of CRX (O43186 whole entry): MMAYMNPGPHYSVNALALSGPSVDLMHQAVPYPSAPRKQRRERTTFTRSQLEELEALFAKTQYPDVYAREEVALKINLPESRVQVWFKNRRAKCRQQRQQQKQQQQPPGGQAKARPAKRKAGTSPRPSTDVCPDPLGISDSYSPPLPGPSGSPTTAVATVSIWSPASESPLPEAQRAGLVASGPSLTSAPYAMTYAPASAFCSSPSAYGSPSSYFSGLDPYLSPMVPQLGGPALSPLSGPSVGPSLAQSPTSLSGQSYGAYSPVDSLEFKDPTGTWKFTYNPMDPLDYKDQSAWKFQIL
# Chain of ETV5 (P41161 whole entry): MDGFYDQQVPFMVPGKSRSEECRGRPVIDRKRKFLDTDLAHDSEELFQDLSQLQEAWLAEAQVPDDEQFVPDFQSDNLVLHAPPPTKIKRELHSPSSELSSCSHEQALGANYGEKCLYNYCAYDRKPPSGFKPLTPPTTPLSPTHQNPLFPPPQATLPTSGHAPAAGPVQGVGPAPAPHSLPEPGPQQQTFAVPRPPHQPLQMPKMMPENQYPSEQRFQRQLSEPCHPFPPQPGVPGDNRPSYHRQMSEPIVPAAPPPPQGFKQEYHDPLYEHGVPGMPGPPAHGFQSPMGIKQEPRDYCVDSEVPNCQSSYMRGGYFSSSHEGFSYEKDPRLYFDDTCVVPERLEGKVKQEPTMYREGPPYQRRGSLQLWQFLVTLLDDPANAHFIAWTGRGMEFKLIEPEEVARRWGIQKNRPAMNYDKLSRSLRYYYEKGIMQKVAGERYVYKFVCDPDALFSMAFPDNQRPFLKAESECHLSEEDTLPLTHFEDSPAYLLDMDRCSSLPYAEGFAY
sequence,measurement,setting,value
TTTGTA,binding signal,FLI1,"1.64 fold enrichment (6-mer frequency, TF over GST control)"
same,binding signal,ELK1,"1.47 fold enrichment (6-mer frequency, TF over GST control)"
same,binding signal,GABPA,"1.48 fold enrichment (6-mer frequency, TF over GST control)"
same,binding signal,ERG,"1.53 fold enrichment (6-mer frequency, TF over GST control)"
same,binding signal,ELF1,"1.56 fold enrichment (6-mer frequency, TF over GST control)"
same,binding signal,EHF,"1.55 fold enrichment (6-mer frequency, TF over GST control)"
same,binding signal,SPI1,"1.54 fold enrichment (6-mer frequency, TF over GST control)"
same,binding signal,SPIB,"1.65 fold enrichment (6-mer frequency, TF over GST control)"
same,binding signal,ELK3,"1.51 fold enrichment (6-mer frequency, TF over GST control)"
same,binding signal,FEV,"1.52 fold enrichment (6-mer frequency, TF over GST control)"
same,binding signal,ETV5,"1.64 fold enrichment (6-mer frequency, TF over GST control)"
same,binding signal,HSF1,"1.65 fold enrichment (6-mer frequency, TF over GST control)"
same,binding signal,SPIC,"1.57 fold enrichment (6-mer frequency, TF over GST control)"
same,binding signal,ELF4,"1.58 fold enrichment (6-mer frequency, TF over GST control)"
same,binding signal,ELK4,"1.75 fold enrichment (6-mer frequency, TF over GST control)"
same,binding signal,ETV2,"1.53 fold enrichment (6-mer frequency, TF over GST control)"
same,binding signal,ELF3,"1.61 fold enrichment (6-mer frequency, TF over GST control)"
same,binding signal,CRX,"1.89 fold enrichment (6-mer frequency, TF over GST control)"
same,binding signal,ETV1,"1.51 fold enrichment (6-mer frequency, TF over GST control)"
